This note sets out measurements from PubChem BioAssay (NCATS).

Experiment [1] has as its target Glutathione peroxidase 1 (Homo sapiens) (UniProt P07203). In words: Primary qHTS Assay for Inhibitors of Recombinant Selenoprotein Glutathione Peroxidase 1 (GPX1) (AID 1845191). Also: nearly all actives have a fitted effect of over 65% in size. Also: potency is read from the fitted curve at half-maximal effect. The method in brief:
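GR-coupled readout: NADPH consumption tracked by fluorescence, ex 340/em 450 nm, at t=0 and after 15 min at RT. Final mix 10 nM GPX1, 1 mM GSH, 0.5 mM CHP, 0.5 mM NADPH, 100 nM GR, 0.01% BSA, following 30 min enzyme–compound preincubation.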
(In general: Quantitative high-throughput screening tests each substance at several concentrations.)

In experiment [2] the target is Phospholipid hydroperoxide glutathione peroxidase GPX4 (Homo sapiens) (UniProt P36969). In words: Primary qHTS Assay for Inhibitors of Recombinant Selenoprotein Glutathione Peroxidase 4 (GPX4) (AID 1845192). Also: nearly all actives have a fitted effect of over 65% in size. Put shortly:
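Steps: GPX4 plus compound, 30 min RT; add GR/GSH/NADPH master mix; start with cumene hydroperoxide; read 340/450 nm fluorescence at 0 and 15 min. Finals were 200 nM GPX4, 1 mM GSH, 0.5 mM CHP, 0.5 mM NADPH, 100 nM GR.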

For experiment [3], the target named is Cytochrome P450 3A4 (Homo sapiens) (UniProt P08684). In words: qHTS for inhibitors of CYP3A4 against the NCATS DSHEA and TCM libraries (AID 1919971).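 Also: % is scaled to controls: 0 for no effect and ±100 for the full control effect; inhibition lowers luminescence from luciferin made by CYP3A4.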 The method in brief: (§1)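 Isoform-specific enzyme and substrate levels; enzyme-free wells as background. Reaction: 1x NADPH regenerating system, 30-45 min, room temperature, shielded from light; luminescent detection reagent added, 30 min.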

The target of experiment [4] is Cytochrome P450 2D6 (Homo sapiens) (UniProt P10635). In words: qHTS for inhibitors of CYP2D6 against the NCATS DSHEA and TCM libraries (AID 1919972). Also: % is scaled to controls: 0 for no effect and ±100 for the full control effect. Put shortly:
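qHTS, concentration–response format with most substances from 19.5 nM. CYP2D6 + pro-luciferin substrate, 15 min with compound, then 1x NADPH regen, 30–45 min RT dark. Glo detection 30 min, luminescence. Quinidine control.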

Experiment [5] deals with Cytochrome P450 2C9 (Homo sapiens) (UniProt P11712). In words: qHTS for inhibitors of CYP2C9 against the NCATS DSHEA and TCM libraries (AID 1919973).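 Also: luminogenic pro-luciferin CYP2C9 substrate turned into luciferin with NADPH regeneration; series mostly up to about 34 µM; % is scaled to controls: 0 for no effect and ±100 for the full control effect.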 Put shortly: as §1
In experiment [6] the target is Cytochrome P450 2C19 (Homo sapiens) (UniProt P33261). The experiment can be described thus: qHTS for inhibitors of CYP2C19 against the NCATS DSHEA and TCM libraries (AID 1919974).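 Also: luminescence from luciferin released by CYP2C19 oxidation of a pro-luciferin substrate; % is scaled to controls: 0 for no effect and ±100 for the full control effect.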 The method in brief:
as §1

Experiment [7] is described as follows: KB-3-1 P-gp reporter qHTS against the NCATS DSHEA and TCM libraries (AID 1919975). Also: 0% is about no effect. Put shortly: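 CellTiter-Glo luminescence viability readout; KB-3-1 parental cells, 500/well, attached ~4 h, then compound for ~72 h, 37C, 5% CO2. Bortezomib intraplate control.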
Experiment [8] addresses Cytochrome P450 1A2 (Homo sapiens) (UniProt P05177). The experiment can be described thus: qHTS for inhibitors of CYPIA2 against the NCATS DSHEA and TCM libraries (AID 1919976).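 Also: light from luciferin formed by CYP1A2 from a pro-luciferin substrate; series mostly up to about 37 µM; % is scaled to controls: 0 for no effect and ±100 for the full control effect.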 Put shortly:
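Furafylline served as the plate control. Compounds met CYP1A2 and pro-luciferin substrate 15 min before NADPH regeneration solution (1x) was added; after 30-45 min at RT, P450-Glo reagent was added for 30 min and luminescence was measured.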

Experiment [9] is described as follows: qHTS Counterscreen for compound interference against the NCATS DSHEA and TCM libraries (AID 1919978).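 Also: compounds preincubated with 1 µM D-luciferin or buffer before detection reagent; % of control where 0% means no effect.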 The conditions noted are these: firefly luciferase detection reagent interference, luminescence. Put shortly: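 Luminescence counterscreen for detection-kit interference: compounds at 19.5 nM–39.8 uM final, 15 min RT with 1 uM D-luciferin or buffer only; detection reagent added, 30 min RT, then read.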

A short description of experiment [10]: Dual reporter qHTS for agonist of Pregnane X Receptor (hPXR) against the NCATS DSHEA and TCM libraries: Fluorescence readout (AID 1920058). Also: 0% is about no effect. Put shortly:
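In this qHTS counter-read, reporter-bearing HepG2 cells in charcoal-stripped serum received substances for approximately 24 h before viability was assessed fluorometrically with CellTiter-Fluor.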

Experiment [11] deals with Nuclear receptor subfamily 1 group I member 2 (Homo sapiens) (UniProt O75469). In words: Dual reporter qHTS for agonist of Pregnane X Receptor (hPXR) against the NCATS DSHEA and TCM libraries: Luminescence readout (AID 1920059). Also: 0% is about no effect. The method in brief: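 hPXR-Luc HepG2 cells, 2000/well in 5% charcoal-stripped FBS medium, attached 5 h, then exposed 24 h at 37C to compounds. Viability by CellTiter-Fluor, then luciferase luminescence with ONE-Glo.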

The target is the same in experiment [12]. In words: Dual reporter qHTS for antagonist of Pregnane X Receptor (hPXR) against the NCATS DSHEA and TCM libraries: Luminescence Readout (AID 1920060).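 Also: HepG2 cells carrying hPXR luciferase reporter stimulated with rifampicin at 2 µM; 0% is about no effect.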 The method in brief: (§2)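 hPXR-Luc HepG2 cells exposed 24 h at 37 C to compounds with 2 uM rifampicin in antagonist mode; luciferase luminescence measured by ONE-Glo, with CellTiter-Fluor viability read beforehand.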

Experiment [13] can be described thus: Dual reporter qHTS for antagonist of Pregnane X Receptor (hPXR) against the NCATS DSHEA and TCM libraries: Fluorescence Readout (AID 1920061). Also: 0% is about no effect. Put shortly: as §2
Experiment [14] in a line: qHTS drug screen for cell cycle checkpoint inhibitors in PARPi-resistant BRCA-mutant ovarian cancer cell lines. (AID 1963452; calls by dose curve). Particulars: PEO1/OlaR viability, CellTiter-Glo luminescence, 96 h, stronger effect = lower value. Put shortly: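 PEO1, PEO4 and PEO1/OlaR ovarian cancer cells, 600 per well, exposed 96 h at 37C to a dilution series. Viability read by CellTiter-Glo luminescence, normalized to DMSO and empty wells; activity summarized as Z-AUC.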

Each structure is given as a SMILES string. Results filed as inconclusive are left out. The source made the active and inactive calls. Unless noted, calls follow the shape of the dose curve; as a rule, active = well fitted curve in the direction sought with a large enough effect; inconclusive = small, poorly fitted or top-dose-only effect, or another doubt; inactive = no such curve, though single readings can be large; an effect the other way counts as inactive or inconclusive.

Sequence of Glutathione peroxidase 1 (Homo sapiens) (P07203 whole entry, looked up): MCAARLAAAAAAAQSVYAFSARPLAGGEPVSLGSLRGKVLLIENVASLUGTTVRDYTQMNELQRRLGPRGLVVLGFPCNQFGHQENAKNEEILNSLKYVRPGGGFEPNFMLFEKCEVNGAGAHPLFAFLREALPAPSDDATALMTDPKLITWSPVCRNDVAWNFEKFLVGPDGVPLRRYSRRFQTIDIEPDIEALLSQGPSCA
Sequence of Phospholipid hydroperoxide glutathione peroxidase GPX4 (Homo sapiens) (P36969 whole entry, looked up): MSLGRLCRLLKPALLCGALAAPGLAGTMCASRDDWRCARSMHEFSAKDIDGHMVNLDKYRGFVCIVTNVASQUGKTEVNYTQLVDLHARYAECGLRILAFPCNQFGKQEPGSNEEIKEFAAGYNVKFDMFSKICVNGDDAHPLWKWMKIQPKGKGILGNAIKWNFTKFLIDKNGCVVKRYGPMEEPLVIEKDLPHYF
Sequence of Nuclear receptor subfamily 1 group I member 2 (Homo sapiens) (O75469 whole entry, looked up): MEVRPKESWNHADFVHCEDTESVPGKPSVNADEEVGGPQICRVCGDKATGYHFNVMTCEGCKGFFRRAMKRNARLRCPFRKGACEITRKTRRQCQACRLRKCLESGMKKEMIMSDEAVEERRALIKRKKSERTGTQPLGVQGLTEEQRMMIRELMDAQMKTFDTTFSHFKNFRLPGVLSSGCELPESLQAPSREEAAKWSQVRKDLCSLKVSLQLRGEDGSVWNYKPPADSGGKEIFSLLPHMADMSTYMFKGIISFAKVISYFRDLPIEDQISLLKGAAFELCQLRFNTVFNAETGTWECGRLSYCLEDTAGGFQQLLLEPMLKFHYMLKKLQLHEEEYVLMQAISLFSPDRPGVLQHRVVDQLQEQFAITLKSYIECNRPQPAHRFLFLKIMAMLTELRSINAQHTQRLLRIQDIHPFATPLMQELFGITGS
Sequence of Cytochrome P450 2D6 (Homo sapiens) (P10635 whole entry, looked up): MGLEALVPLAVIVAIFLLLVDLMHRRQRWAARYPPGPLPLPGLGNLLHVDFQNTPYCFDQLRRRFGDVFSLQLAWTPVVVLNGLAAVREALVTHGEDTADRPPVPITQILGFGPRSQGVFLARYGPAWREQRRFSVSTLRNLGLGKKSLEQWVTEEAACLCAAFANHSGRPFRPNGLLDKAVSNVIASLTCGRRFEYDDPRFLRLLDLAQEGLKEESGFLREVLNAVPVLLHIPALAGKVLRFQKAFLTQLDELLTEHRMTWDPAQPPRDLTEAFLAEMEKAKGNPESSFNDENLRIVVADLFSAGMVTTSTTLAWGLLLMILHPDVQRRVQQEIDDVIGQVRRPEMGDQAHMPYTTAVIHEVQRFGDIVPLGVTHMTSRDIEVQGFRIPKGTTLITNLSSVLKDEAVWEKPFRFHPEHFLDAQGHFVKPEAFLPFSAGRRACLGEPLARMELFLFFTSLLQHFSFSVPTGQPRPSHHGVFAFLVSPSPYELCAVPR
Sequence of Cytochrome P450 3A4 (Homo sapiens) (P08684 whole entry, looked up, canonical isoform): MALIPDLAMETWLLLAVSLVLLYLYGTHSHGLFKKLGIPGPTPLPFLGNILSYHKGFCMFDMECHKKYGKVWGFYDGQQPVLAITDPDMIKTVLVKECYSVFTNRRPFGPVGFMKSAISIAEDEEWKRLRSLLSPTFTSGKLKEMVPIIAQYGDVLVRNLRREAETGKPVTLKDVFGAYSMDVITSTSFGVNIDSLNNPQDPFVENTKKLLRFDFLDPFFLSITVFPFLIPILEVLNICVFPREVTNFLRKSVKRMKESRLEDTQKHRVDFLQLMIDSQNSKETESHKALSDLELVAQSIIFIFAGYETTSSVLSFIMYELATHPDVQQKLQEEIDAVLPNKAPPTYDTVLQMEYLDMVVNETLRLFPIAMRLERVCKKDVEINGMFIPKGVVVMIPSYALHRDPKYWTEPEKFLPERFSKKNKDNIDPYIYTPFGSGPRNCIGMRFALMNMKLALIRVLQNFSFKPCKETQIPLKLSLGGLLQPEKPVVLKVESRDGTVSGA
Sequence of Cytochrome P450 1A2 (Homo sapiens) (P05177 whole entry, looked up): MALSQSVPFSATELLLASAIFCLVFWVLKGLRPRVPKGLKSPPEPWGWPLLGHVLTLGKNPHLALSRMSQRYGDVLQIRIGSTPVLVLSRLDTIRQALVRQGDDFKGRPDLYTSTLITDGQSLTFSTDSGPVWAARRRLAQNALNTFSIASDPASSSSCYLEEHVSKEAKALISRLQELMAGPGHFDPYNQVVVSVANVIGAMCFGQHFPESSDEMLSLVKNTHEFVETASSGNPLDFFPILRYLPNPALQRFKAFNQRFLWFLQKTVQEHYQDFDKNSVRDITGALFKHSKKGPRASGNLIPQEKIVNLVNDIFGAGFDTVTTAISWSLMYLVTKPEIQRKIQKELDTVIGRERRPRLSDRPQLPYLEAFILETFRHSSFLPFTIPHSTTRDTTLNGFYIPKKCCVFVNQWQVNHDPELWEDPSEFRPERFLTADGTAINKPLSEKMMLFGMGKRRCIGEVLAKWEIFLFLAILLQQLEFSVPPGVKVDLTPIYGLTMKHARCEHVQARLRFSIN
Sequence of Cytochrome P450 2C19 (Homo sapiens) (P33261 whole entry, looked up): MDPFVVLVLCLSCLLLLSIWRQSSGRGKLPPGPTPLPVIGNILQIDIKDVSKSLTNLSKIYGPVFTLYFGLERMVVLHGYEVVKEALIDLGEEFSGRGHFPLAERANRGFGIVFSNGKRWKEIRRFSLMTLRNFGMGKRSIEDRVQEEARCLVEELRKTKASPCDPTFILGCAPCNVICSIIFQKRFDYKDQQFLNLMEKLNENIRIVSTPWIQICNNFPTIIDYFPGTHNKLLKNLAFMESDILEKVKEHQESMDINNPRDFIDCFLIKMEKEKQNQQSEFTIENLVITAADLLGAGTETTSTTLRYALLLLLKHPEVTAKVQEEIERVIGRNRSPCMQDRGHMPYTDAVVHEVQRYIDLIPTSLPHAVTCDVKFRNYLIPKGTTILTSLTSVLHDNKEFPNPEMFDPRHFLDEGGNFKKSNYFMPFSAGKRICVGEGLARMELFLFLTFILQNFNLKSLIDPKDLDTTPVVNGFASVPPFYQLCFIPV
Sequence of Cytochrome P450 2C9 (Homo sapiens) (P11712 whole entry, looked up): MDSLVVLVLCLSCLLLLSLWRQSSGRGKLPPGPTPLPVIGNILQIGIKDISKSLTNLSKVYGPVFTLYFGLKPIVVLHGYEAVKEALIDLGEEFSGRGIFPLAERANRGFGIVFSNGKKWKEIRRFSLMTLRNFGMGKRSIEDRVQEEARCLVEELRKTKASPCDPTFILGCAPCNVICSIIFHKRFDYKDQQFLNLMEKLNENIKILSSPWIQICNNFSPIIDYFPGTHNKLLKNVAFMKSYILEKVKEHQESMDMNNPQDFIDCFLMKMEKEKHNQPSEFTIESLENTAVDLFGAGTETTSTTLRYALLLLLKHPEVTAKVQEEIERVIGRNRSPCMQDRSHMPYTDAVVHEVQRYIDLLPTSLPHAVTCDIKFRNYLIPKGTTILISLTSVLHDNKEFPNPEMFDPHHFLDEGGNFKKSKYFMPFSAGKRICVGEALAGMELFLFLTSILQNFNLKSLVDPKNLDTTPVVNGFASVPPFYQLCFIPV

On to `COCC(=O)Nc1c(I)c(C(=O)NCC(O)CO)c(I)c(C(=O)N(C)CC(O)CO)c1I` (stereo unspecified), for which the Potency result in experiment [1] and in [2] was “inactive” each time.

On to `CC(=O)OCC(=O)[C@@]1(O)CC[C@H]2[C@@H]3CCC4=CC(=O)C=C[C@]4(C)[C@@]3(F)[C@@H](O)C[C@@]21C`, for which the Potency result in experiment [1] and in experiment [2] was “inactive” each time.

On to `O=C(O)C(S)C(S)C(=O)O` (stereo unspecified), for which the Potency in experiment [1] is 7.18 µM (active).

In the case of `CCN[C@H]1CN(CCCOC)S(=O)(=O)c2sc(S(N)(=O)=O)cc21`, the Potency entry in [1] and in [2] was “inactive” in each case.

Turning to `CC(C)(C)NCC(O)COc1cccc2c1CCC(=O)N2` (stereo unspecified), the Potency entry in experiment [1] and in [2] was “inactive” in each case.

On to `C/C=C1\[C@H]2C=C(C)C[C@]1(N)c1ccc(=O)[nH]c1C2`, for which the Potency result in experiment [1] and in experiment [2] was “inactive” throughout.

Regarding `CC1(C)S[C@@H]2[C@H](NC(=O)C(C(=O)O)c3ccccc3)C(=O)N2[C@H]1C(=O)O` (stereo partly specified), the Potency entry in experiment [1] and in experiment [2] was “inactive” in each case.

In the case of `CC(C)NC[C@@H](O)COc1ccc(CC(N)=O)cc1`, the Potency entry in [1] and in experiment [2] was “inactive” each time.

For `CCCNC(C)C(=O)Nc1c(C)csc1C(=O)OC` (stereo unspecified), the Potency result in experiment [1] and in experiment [2] was “inactive” each time.

With `CC[C@H](C)[C@H](N)C(=O)O`, the Potency entry in [1] and in experiment [2] was “inactive” each time.

On to `CN[C@@H]1[C@H](O)[C@H](NC)[C@H]2O[C@@]3(O)C(=O)C[C@@H](C)O[C@H]3O[C@@H]2[C@H]1O`, for which the Potency entry in experiment [1] and in experiment [2] was “inactive” each time.

Consider `COC(=O)N/N=C/c1c[n+]([O-])c2ccccc2[n+]1[O-]`, for which the Potency entry in [1] and in [2] was “inactive” in each case.

Consider `CCOC(=O)[C@H](CCc1ccccc1)N[C@@H](C)C(=O)N1Cc2cc(OC)c(OC)cc2C[C@H]1C(=O)O`, for which the Potency result in [1] and in experiment [2] was “inactive” throughout.

As for `Cc1ccsc1/C=C/C1=NCCCN1C`, the Potency result in [1] and in experiment [2] was “inactive” in each case.

Regarding `CC1(C)[C@@H](OC(=O)CCC(=O)O)CC[C@]2(C)[C@H]3C(=O)C=C4[C@@H]5C[C@@](C)(C(=O)O)CC[C@]5(C)CC[C@@]4(C)[C@]3(C)CC[C@@H]12`, the Potency entry in experiment [1] and in [2] was “inactive” throughout.

As to `Cn1cc(C(=O)[C@@H]2CCc3nc[nH]c3C2)c2ccccc21`, the Potency entry in [1] and in experiment [2] was “inactive” throughout.

On to `CCOc1ccccc1O[C@H](c1ccccc1)[C@H]1CNCCO1`, for which the Potency entry in experiment [1] and in [2] was “inactive” each time.

As for `CC(=O)[C@@]1(O)CC[C@H]2[C@@H]3C[C@H](C)C4=CC(=O)C=C[C@]4(C)[C@@]3(F)[C@@H](O)C[C@@]21C`, the Potency result in [1] and in [2] was “inactive” each time.

On to `CC(=O)N(CC(O)CN(C(C)=O)c1c(I)c(C(=O)NCC(O)CO)c(I)c(C(=O)NCC(O)CO)c1I)c1c(I)c(C(=O)NCC(O)CO)c(I)c(C(=O)NCC(O)CO)c1I` (stereo unspecified), for which the Potency result in experiment [1] and in experiment [2] was “inactive” each time.

On to `C[n+]1ccccc1/C=N/O`, for which the Potency entry in experiment [1] and in experiment [2] was “inactive” throughout.

For the molecule `CC(=O)N[C@H]1[C@H]([C@H](O)[C@H](O)CO)OC(C(=O)O)=C[C@@H]1N=C(N)N`, the Potency entry in [1] and in experiment [2] was “inactive” throughout.

As to `CN[C@@H]1[C@@H](O)[C@@H](O[C@@H]2[C@H](O)[C@H](O[C@H]3OC(CN)=CC[C@H]3N)[C@@H](N)C[C@H]2N)OCC1(C)O` (stereo partly specified), the Potency entry in experiment [1] and in [2] was “inactive” throughout.

Consider `C[C@@H](c1ncncc1F)C(O)(Cn1cncn1)c1ccc(F)cc1F` (stereo partly specified), for which the Potency entry in experiment [1] and in experiment [2] was “inactive” in each case.

For the molecule `NS(=O)(=O)c1cc(C2(O)NC(=O)c3ccccc32)ccc1Cl` (stereo unspecified), the Potency result in [1] and in experiment [2] was “inactive” in each case.

As to `CN1C(=O)CC(c2ccccc2)C1=O` (stereo unspecified), the Potency result in [1] and in [2] was “inactive” each time.

Regarding `CCOC(=O)OC(C)OC(=O)[C@@H]1N2C(=O)[C@@H](NC(=O)[C@H](N)c3ccccc3)[C@H]2SC1(C)C` (stereo partly specified), the Potency result in experiment [1] and in experiment [2] was “inactive” each time.

`C[C@]1(Cn2ccnn2)[C@H](C(=O)O)N2C(=O)C[C@H]2S1(=O)=O`: the Potency result in experiment [1] and in [2] was “inactive” each time.

Regarding `CC1(C)S[C@@H]2[C@H](N=CN3CCCCCC3)C(=O)N2[C@H]1C(=O)O`, the Potency result in [1] and in experiment [2] was “inactive” each time.

For the molecule `C=CCOc1ccccc1OCC(O)CNC(C)C` (stereo unspecified), the Potency result in experiment [1] and in experiment [2] was “inactive” each time.

In the case of `CO[C@@]1(NC(=O)C(C(=O)O)c2ccc(O)cc2)C(=O)N2C(C(=O)O)=C(CSc3nnnn3C)CO[C@@H]21` (stereo partly specified), the Potency entry in experiment [1] and in experiment [2] was “inactive” throughout.

Consider `C1CCN2C[C@@H]3C[C@@H](CN4CCCC[C@@H]34)[C@H]2C1`, for which the Potency entry in experiment [1] and in experiment [2] was “inactive” throughout.

Turning to `C=CCN1C[C@H](C(=O)N(CCCN(C)C)C(=O)NCC)C[C@@H]2c3cccc4[nH]cc(c34)C[C@H]21`, the Potency result in experiment [1] was “inactive”.

In the case of `NC(=O)NC1NC(=O)NC1=O` (stereo unspecified), the Potency entry in experiment [1], in experiment [2] and in [6] was “inactive” throughout. Further, the call in [3], in experiment [4], in experiment [5], in experiment [7], in experiment [8] and in experiment [10] was inactive. The molecule was classed as inactive in experiment [11], in [12] and in [13]. The max response in [9] is -2.81% (inactive).

Take `COc1ccccc1OCC(O)CO` (stereo unspecified): the Potency entry in [1] and in [2] was “inactive” each time.

Turning to `C[N+]1(C)CCCC(OC(=O)C(O)(c2ccccc2)c2ccccc2)C1` (stereo unspecified), the Potency result in [1] and in experiment [2] was “inactive” in each case.

For the molecule `O=C(NCC(O)CO)c1c(I)c(C(=O)NCC(O)CO)c(I)c(N(CCO)C(=O)CO)c1I` (stereo unspecified), the Potency result in experiment [1] and in experiment [2] was “inactive” each time.

Take `C/C=C/C(=O)N(CC)c1ccccc1C`: the Potency result in experiment [1] and in experiment [2] was “inactive” in each case. In addition, the Z-AUC in experiment [14] was 0.904 (inactive); in experiment [14] (measured here: PEO1 parental Z-AUC) it was 0.852; in [14] (measured here: PEO4 Z-AUC) it was 0.821.
